Giardia kill: Small Molecules that selectively kill Giardia lamblia: qHTS | hit rate 0.15% among 340,000 | AID 540267, 2011 | Giardia lamblia trophozoite viability | activity change, % at 7.66 µM, hits read low; in the data active = activity change below about -80%; inconclusive = between about -30% and that limit;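 also: parasites exposed to compound for two days anaerobically before the ATP read; % is scaled to controls: 0 for no effect and ±100 for the full control effect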
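ATP-content bioluminescence gauges trophozoite survival. Cells (100/well) receive compound and incubate anaerobically for 48 hrs at 37 deg C; detection reagent follows for 15-30 min at room temperature.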
MCF10A rereplic: A quantitative high throughput screen for small molecules that induce DNA re-replication in MCF 10a normal breast cells; Potency, µM (doses to about 46.1 µM), for the others: at the highest dose activity, positive = re-replication, hits mostly activators; hit rate 2.9% among 350,000; MCF 10A DNA re-replication, Hoechst nuclear intensity, 48 h; also: potency is read from the fitted curve at half-maximal effect; % of control where 0% means no effect; nearly all actives have a fitted effect of over 50% in size
RORg inh: qHTS for inhibitors of ROR gamma transcriptional activity; Nuclear receptor ROR-gamma (Mus musculus), P51450; Drosophila S2 Gal4-RORgamma UAS-luciferase reporter, 20 h; Potency, µM (series often up to 53.6 µM), inactives show at the highest dose activity change, negative = inhibition, actives largely listed as inhibitors; hit rate 5.4% among 310,000; AID 2551, 2010; also: potency is read from the fitted curve at half-maximal effect; % is scaled to controls: 0 for no effect and ±100 for the full control effect; nearly all actives have a fitted effect of over 60% in size
Target sequence (P51450 whole entry, looked up, the tested form may be a part): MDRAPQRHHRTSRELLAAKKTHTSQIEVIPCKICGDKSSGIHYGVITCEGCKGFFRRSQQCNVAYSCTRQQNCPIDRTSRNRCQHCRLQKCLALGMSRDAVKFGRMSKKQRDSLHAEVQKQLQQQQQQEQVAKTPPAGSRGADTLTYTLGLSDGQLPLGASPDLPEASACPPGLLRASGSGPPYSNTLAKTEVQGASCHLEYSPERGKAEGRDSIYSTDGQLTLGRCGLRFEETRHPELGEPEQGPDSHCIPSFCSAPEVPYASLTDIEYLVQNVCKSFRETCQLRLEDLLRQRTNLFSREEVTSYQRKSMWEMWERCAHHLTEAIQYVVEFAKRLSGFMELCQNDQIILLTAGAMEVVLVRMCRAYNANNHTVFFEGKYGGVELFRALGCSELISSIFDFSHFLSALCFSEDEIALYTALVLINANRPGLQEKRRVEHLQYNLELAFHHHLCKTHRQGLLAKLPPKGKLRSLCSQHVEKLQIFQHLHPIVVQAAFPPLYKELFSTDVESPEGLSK
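Using a luciferase readout, inhibitors were identified by reduced reporter activity in Drosophila cells coexpressing a copper-inducible Gal4–ROR gamma fusion and UAS-driven Photinus luciferase, incubated 20 hr after 700 uM copper sulfate.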
SW480 rereplic: A quantitative high throughput screen for small molecules that induce DNA re-replication in SW480 colon adenocarcinoma cells; SW480 DNA re-replication, Hoechst DNA content imaging, 48 h; Potency, µM (doses to about 46.1 µM), for inactives: top-dose re-replication activation, most hits filed as activators; hit rate 1.8% among 340,000; AID 624297, 2012; also: potency is read from the fitted curve at half-maximal effect; % of control where 0% means no effect; nearly all actives have a fitted effect of over 55% in size
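Readout is total intensity of Hoechst-stained nuclei, excited at 405 nm and collected at 500-530 nm. Compound treatment lasted 48 hr at 37 C in 5% CO2 before staining.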
Gal4-VP16 FLuc: VP16 counterscreen qHTS for inhibitors of ROR gamma transcriptional activity; Drosophila S2 Gal4-VP16 UAS-luciferase, luminescence, 20 h; Potency, µM (series often up to 53.6 µM), for the others: at the highest dose activity, negative = inhibition, actives largely listed as inhibitors; hit rate 3.5% among 310,000; AID 2546, 2010;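 also: Gal4-VP16 expression switched on by copper sulfate through the metallothionein promoter; potency is read from the fitted curve at half-maximal effect; % is scaled to controls: 0 for no effect and ±100 for the full control effect; nearly all actives have a fitted effect of over 50% in size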
BCR signal inh: qHTS Assay to Find Inhibitors of Chronic Active B-Cell Receptor Signaling; ABC-DLBCL IkBa-CBG/CBR reporter, luminescence ratio, 4 h; Potency, µM (highest dose often 46.1 µM), for the others: top-dose activity change, negative = inhibition, actives largely listed as inhibitors; hit rate 0.05% among 340,000; AID 493014, 2011; active = well fitted inhibition curve with a large enough effect in the signal ratio, with a control signal flat, not every such curve was filed as active; inconclusive = small, poorly fitted or top-dose-only effect, or effect the other way, or a change in a side signal; the % refers to the signal ratio;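 also: potency is read from the fitted curve at half-maximal effect; plate controls were basal doxycycline-induced cells for no effect and cells given 10 µM MG132 for full effect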
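Concentration-response series (up to 46 uM) were applied to TMD8 dual-reporter cells for 4 h at 37C with doxycycline. Green/red ratio, after filter-overlap correction, defined %Activity; red signal alone was normalised to basal cells and zero luminescence.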
* marks the source's active call; other numbers are inactive results; ? = inconclusive; . = not tested or not shown; ! = not active in a repeat; [ ] = dose if it differs, or a comment. This is a sample that favours compounds with a hit; in the whole collection about 8.3% have one here. Unless noted, calls follow the shape of the dose curve; as a rule, active = well fitted curve in the direction sought with a large enough effect; inconclusive = small, poorly fitted or top-dose-only effect, or another doubt; inactive = no such curve, though single readings can be large; an effect the other way counts as inactive or inconclusive.

SMILES	Giardia kill	MCF10A rereplic	RORg inh	SW480 rereplic	Gal4-VP16 FLuc	BCR signal inh
COc1ccc(-n2c(COc3ccc(C)cc3)nnc2SCC(=O)O)cc1	21.3	?	14.5%	?	-4.6%	9.2%
NS(=O)(=O)c1ccc(-n2cccc2C=O)cc1	20.6	-1.6%	2.4%	-5.6%	7.4%	6.0%
COc1cc(/C=C/C(=O)CC(=O)/C=C/c2ccc(O)c(OC)c2)ccc1O	48.5	25.9µM*!	11.2µM*	11.6µM*!	15.8µM*	?
COc1ccc(OCc2cccc(C(=O)O)c2)cc1	-13.6	-2.1%	1.78µM*	-3.3%	?	?
COc1cc(O)cc(O)c1	.	-2.8%	7.0%	-0.8%	1.1%	.
Cc1cccc(N2CCN(CC(=O)Nc3nccs3)CC2)c1C	9.2	?	10µM*	-7.8%	-12.2%	-20.3%
Cc1ccc(NC(=O)COC(=O)C2COc3ccccc3O2)cc1 (centres undefined)	-11.0	-5.1%	.	?	.	-0.6%
CC(C)C[C@@H](NC(=O)[C@H](Cc1ccccc1)NC(=O)c1cnccn1)B(O)O	.	?	0.0079µM*	0.003µM*	?	.
CCn1nc(C)c(Br)c1C(=O)Sc1ccccc1Cl	11.5	18.4µM*	?	22.8%	-19.5%	-12.3%
CCc1cccc(CC)c1NC(=O)CSc1nc2ccc(N3C(=O)C4C(C3=O)[C@H]3C=C[C@@H]4C3)cc2s1 (some centres undefined)	-26.8	8.3%	88.4%	1.9%	-9.7%	?
N#CCSc1nc2ccccc2c2nc3ccccc3n12	-19.9	9.2µM*	-5.0%	-1.4%	3.5%	?
COc1ccccc1/C=N\NC(=O)c1c(C)nc2ccc(Cl)cn12	0.0	9.4%	?	-11.2%	?	-0.4%
COc1cc2c(c(OC)c1CC=C(C)C)C[C@H](c1ccc(O)cc1O)CO2	-5.6	16.4µM*	.	2.4%	.	.
CCOc1ccc([N+](=O)[O-])cc1CNC1CCCCCCC1	-5.2	-0.9%	.	2.1%	.	1.7%
CCc1ccc(C(=O)/C=C/c2ccc([N+](=O)[O-])o2)cc1	?	8.91µM*	?	8.7%[9.22 µM]	8.91µM*	?
Cc1sc(N2C(=O)C3C(C2=O)[C@H]2C=C[C@@H]3C2)c(C#N)c1C (some centres undefined)	-0.5	1.1%	4.1%	-17.4%	-5.8%	-7.3%
COc1cc2cc(C#N)c(SCC(=O)OC(C)C)nc2cc1OC	-10.0	.	.	.	.	.
CCOC(=O)C1CCN(C(=O)COC(=O)CNS(=O)(=O)c2ccc(SC)c([N+](=O)[O-])c2)CC1	5.3	5.4%	.	-6.0%	.	.
O=C1CC(c2cc(F)ccc2F)c2cc3c(cc2N1)CCC3 (centres undefined)	19.7	?	13.8%	?	-11.5%	-13.6%
CC(=O)Nc1ccc(/C=N/NC(=S)NC(C)C)cc1	-10.1	2.9%	15.8µM*	-4.4%	-17.1%	?
COc1ccc(N2CCN(C(=O)CSc3nnnn3-c3ccc4c(c3)OCCO4)CC2)cc1	8.6	16.4µM*	?	-1.1%	?	-0.4%
O=C(O)CCCCCN1C(=O)/C(=C\c2ccncc2)SC1=S	10.6	?	12.6µM*	-2.6%	10µM*	?
CCOc1ccc(NC(=O)CN2C(=O)NC(C)(c3ccc(OC(F)F)cc3)C2=O)cc1 (centres undefined)	-14.5	16.6%	0.0%	?	-22.2%	?
S=C(NCc1ccc(Cl)cc1)Nc1ccncc1	8.4	9.5%	?	?	7.08µM*	-5.6%
Cc1ccc(-c2nc(CSCC(=O)N3CCN(c4ccccn4)CC3)c(C)o2)cc1	-12.9	9.8%	?	8.2%	?	-14.7%

Screens (PubChem)
